G9a inh: inhibitors of human histone lysine methyltransferase G9a; Q96KQ7; Potency, µM (highest dose often 102 µM), for inactives: at the top dose activity, negative = inhibition, usual class: inhibitors; G9a H3K9 monomethylation, AlphaScreen, 2 h; 8.8% of 350,000 active; AID 504332; further: potency means the concentration at half of the fitted maximal effect; on the % scale 0 is the no-effect control and ±100 the full control effect; nearly all actives have a fitted effect of over 75% in size
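G9a (20 nM) preincubated 15 min RT with compounds, then 500 nM biotinylated H3K9 peptide and 20 uM SAM added; 2 h RT reaction. Monomethyl-H3K9 product detected by AlphaScreen with anti-H3K9me1 antibody, streptavidin donor and anti-rabbit IgG acceptor beads.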
CtBP-E1A blk: blocks the CtBP interaction with E1A; AlphaScreen GST-E1A/His-CtBP binding, 1536-well; hits give low values; activity change, % (test concentration not listed); 0.49% of 340,000 active; AID 651724; in the data active means activity change below about -65%; inconclusive means mostly about -30% to -63%; further: on the % scale 0 is the no-effect control and ±100 the full control effect
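In 5 uL wells, 23 nL compound meets equimolar GST-E1A and His-CtBP (5X stock 125 nM each) for 2 h, 37 °C. Beads (5X, 50 ug/mL) then 1 h, 37 °C, dark.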
HP1b binding inh: inhibitors of HP1-beta chromodomain binding to methylated histone tails. P83916. AlphaScreen HP1-beta / biotin-H3K9me3 peptide binding. Potency, µM (top dose mostly 114 µM), without a hit: at the top dose activity change, negative = inhibition, most hits filed as inhibitors. 0.56% of 390,000 active. AID 540317; further: potency means the concentration at half of the fitted maximal effect; nearly all actives have a fitted effect of over 70% in size
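AlphaScreen: HP1-beta (50 nM) preformed 30 min with biotin-H3(1-18)K9me3 peptide (50 nM) in PBS pH 7.4, 0.01% Tween-20. Compound added for 30 min at RT, then streptavidin donor/nickel chelate acceptor beads (10 ug/mL) for 30 min.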
Six1-Eya2 blk: inhibitors of human Six1/Eya2 interaction. AID 651725. 0.56% of 360,000 active. activity change, % (concentration not given with the values). AlphaScreen GST-Six1/His-Eya2 binding, biochemical; hits give low values. Q15475+O00167; in the data active means activity change below about -65%; inconclusive means mostly about -30% to -63%; further: on the % scale 0 is the no-effect control and ±100 the full control effect
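GST-Six1 + His-Eya2 (5X stock: 250/500 nM); Tris pH 8.0, 300 mM NaCl, 0.05% BSA, 0.02% Tween 20; GSH donor/Ni acceptor beads; 1 h 37 °C dark; AlphaScreen readout.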
JMJD2A Tudor inh: blocks the human JMJD2A Tudor domain; O75164; AlphaScreen JMJD2A-Tudor / H3K4me3 peptide binding; Potency, µM (top dose mostly 114 µM), without a hit: at the top dose activity change, negative = inhibition, actives largely listed as inhibitors; 4.4% of 390,000 active; further: potency means the concentration at half of the fitted maximal effect; on the % scale 0 is the no-effect control and ±100 the full control effect; nearly all actives have a fitted effect of over 50% in size
BAZ2B block: inhibitors of human BAZ2B bromodomain. Q9UIF8. AlphaScreen BAZ2B-H3K14Ac peptide displacement. Potency, µM (highest dose often 114 µM), for the others: at the top dose activity change, negative = inhibition, hits mostly inhibitors. 4.4% of 360,000 active. AID 504333; further: potency means the concentration at half of the fitted maximal effect; on the % scale 0 is the no-effect control and ±100 the full control effect; nearly all actives have a fitted effect of over 60% in size
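AlphaScreen luminescence quantifies BAZ2B engagement of H3K14Ac peptide; the protein and biotinylated peptide are both at 50 nM final, buffer PBS pH 7.4 with 0.01% Tween-20, all steps at room temperature.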
* = called active by the depositor; ? = inconclusive; / = no result shown; ! = not confirmed by another sample; [ ] = another dose, or the depositor's remark. Hits are enriched below; roughly 10% of the tested compounds scored in any of these assays. Unless noted, the call rests on the fitted dose curve; in most records, active means well fitted inhibition curve with a large enough effect; inconclusive means small, poorly fitted or top-dose-only effect; inactive means no such curve, though single readings can be large or run the other way.

SMILES	G9a inh	CtBP-E1A blk	HP1b binding inh	Six1-Eya2 blk	JMJD2A Tudor inh	BAZ2B block
O=c1[nH]c(=O)n(Cc2ccc(F)cc2)c(O)c1C=Nc1ccc(Cl)cc1	-35%	-1	29%	7	-3%	6%
COc1ccc(NS(=O)(=O)c2ccc(OCC(=O)N3CCN(C)CC3)cc2)cc1Cl	79µM*	4	57%	1	-4%	-19%
CCCCCCC(C)(C)c1cc(OC)c2c(c1)OC(C)(C)[C@@H]1CC=C(C)C[C@@H]21	15%[59 µM]	/	/	/	/	/
COc1ccc(CCNCc2cccn2C)cc1OC	/	/	6%	-15	-23%	?
O=C(COc1ccc(Br)cc1)N1CCN(C2CCCC2)CC1	3%[59 µM]	0	29%	10	-8%	2%
CCCn1c(C(C)C)n[nH]c1=S	35µM*	2	31%	12	?	3%
COC1CCCCC1NCCc1ccccc1 (configuration not stated)	?	6	?	5	?	-30%
Cc1noc(C)c1C(=O)N1CCC[C@@]2(CCN(CC(C)C)C2)C1	0%[12.7 µM]	/	/	/	/	/
O=C(COc1ccccc1)NCCc1cnc[nH]1	-13%	-1	19%	1	-7%	3%
Cc1ccc(NC(=O)C2C3CCCC2C3c2ccccc2)c(C)c1 (configuration not stated)	?	0	41%	31	-8%	-7%
CCN(CC)P(c1n(C)cc[n+]1C)N(CC)CC	?	/	?	11	22µM*	-18%
CCn1c(O)c(/C=N/NC(=O)c2ccccc2)c(=O)[nH]c1=S	-7%	-91*	58%	-93*	56µM*	40µM*
O=C1NC(=S)N(c2ccccc2)C(=O)/C1=C/c1ccco1	-7%[0.501 µM]	-20	2.8µM*	?	3.2µM*	20µM*
CN1CCN(C(=O)Cc2ccccc2)CC1	-1%	2	65%	13	-7%	-8%
NNc1n[nH]c(=S)n1N	25µM*	-27	53%	-11	-10%	?
CCC[C@@](C)(COC(N)=O)COC(=O)NC(C)C	19%[21.5 µM]	/	/	/	/	/
CC1Oc2cc3c(-c4c(O)cc(O)c5c(O)c6c(cc45)OC(C)C(C)C6=O)c(O)cc(O)c3c(O)c2C(=O)C1C (configuration not stated)	13µM*	-18	?	-26	45µM*	32µM*
CN(C)c1ccc(/C=C/C=C2/C(=O)NC(=O)N(c3ccccc3)C2=O)cc1	16µM*	-2	16µM*	6	?	13µM*
COc1ccc(CC(=O)NC(=S)NNC(=O)COc2c(C)cccc2C)cc1	1.1µM*	1	?	0	16µM*	8%
O=C1NC(=O)N(Cc2ccccc2)C(=O)/C1=C\C=C\c1ccco1	?	5	?	-10	?	?
C[n+]1ccc(-c2ccccc2)c2ccccc21	25%[2.33 µM]	0	29%	0	-30%	8%
COc1ccc(N2CCN(CCCNC(=O)c3cnn(-c4ccc(F)cc4)c3-n3cccc3)CC2)cc1	13µM*	/	-11%	/	45µM*	?
CCCCCC(O)C1C(=O)OC(C)C(O)\C=C/C=C\C=C/C=C\C=C(\C)C(O)C(O)C(O)CC(O)CC(O)CC(O)CC(O)CC1O (configuration not stated)	-20%[12.7 µM]	/	/	/	/	/
COc1cc([C@@H]2c3cc4c(c(O)c3C[C@H]3COC(=O)[C@@H]32)OCO4)cc(OC)c1OC	/	/	25%	/	-26%	/
C=CCn1c(O)c(Cc2ccc(OCC)cc2)c(=O)[nH]c1=O	3%	-4	-12%	4	32µM*	0%
SMILES	G9a inh	CtBP-E1A blk	HP1b binding inh	Six1-Eya2 blk	JMJD2A Tudor inh	BAZ2B block
CN(C)CCN(C(=O)c1cc(Cl)sc1Cl)c1nc2ccc(F)cc2s1	11µM*	9	-14%	-10	?	?
S=C=S	3%[59 µM]	/	/	/	/	/
CCCN1CCCC(c2cccc(O)c2)C1 (configuration not stated)	-16%[12.7 µM]	/	/	/	/	/
COc1cc(OC)c(OC)cc1CNCCc1ccc2c(c1)OCO2	28µM*	/	-25%	-5	32µM*	?
CCCCC(=O)N/N=C/c1c(O)n(Cc2ccc(F)cc2)c(=O)[nH]c1=O	-12%	?	26%	-68*	-30%	?
O=C1NC(=O)N(c2ccc3c(c2)OCO3)C(=O)/C1=C/c1cccs1	11µM*	-5	19%	9	-35%	-16%
CC(C)=CCSc1nnc([C@@H](N)Cc2c[nH]c3ccccc23)o1	3.5µM*	-5	?	-6	?	-8%
Cc1ccc(NC(=O)CSc2nc(-c3ccco3)cc(C(F)(F)F)n2)c(C)c1	16%[59 µM]	/	42%	/	4%	1%
Nc1ncnc2c1ncn2[C@@H]1O[C@H](COP(=O)(O)OP(=O)(O)OP(=O)(O)O)[C@@H](O)[C@H]1O	35%[59 µM]	6	27%	0	?	8%
C=C(C)[C@H]1CN[C@H](C(=O)O)[C@H]1CC(=O)O	9%[12.7 µM]	2	?	4	40µM*	/
O=C(NCc1cccnc1)Nc1ccccc1Cl	2%	-10	28%	3	-10%	2%
CN(CCc1ccccn1)Cc1ccc(Cl)cc1	10µM*	1	?	2	6.3µM*	45µM*
CCOC(=O)c1c(C)[nH]c(C)c1S(=O)(=O)N1CCC(C(=O)N2CCN(c3ccc(Cl)cc3)CC2)CC1	6%[59 µM]	/	-7%	/	?	?
CO[C@H]1[C@@H](O)CC(OC2[C@@H](O)CC(OC3[C@@H](O)C[C@H](OC4CC[C@@]5(C)C(CCC6C5CC(O)[C@]5(C)[C@H](C7=CC(=O)OC7)CCC65O)C4)O[C@@H]3C)O[C@@H]2C)O[C@@H]1C (some centres not stated)	10%[12.7 µM]	/	/	/	/	/
CNC(CC(C)C)C(=O)NC1C(=O)NC(CC(N)=O)C(=O)NC2C(=O)NC3C(=O)NC(C(=O)NC(C(=O)O)c4cc(O)cc(O)c4-c4cc3ccc4O)C(O)c3ccc(c(Cl)c3)Oc3cc2cc(c3OC2OC(CO)C(O)C(O)C2OC2C[C@](C)(N)C(O)C(C)O2)Oc2ccc(cc2Cl)C1O (some centres not stated)	9%[12.7 µM]	0	62%	0	-3%	12%
O=c1[nH]c(=S)n(C2CC2)c(O)c1C=NCc1cccnc1	?	2	29%	-3	28µM*	-4%
Fc1ccccc1-c1n[nH]c(=S)n1Cc1ccccc1	3.5µM*	/	2%	0	22µM*	-3%
C/C(=N\Nc1ccccc1)c1c(O)n(-c2ccccc2)c(=O)[nH]c1=O	50µM*	0	35%	6	4%	-17%
CCOc1cc(/C=C2\C(=O)NC(=O)N(CCc3ccc(F)cc3)C2=O)ccc1O	40µM*	-2	27%	4	-4%	-17%
